Measured values as given in PubChem BioAssay (EPA / NIEHS).
Several values for one entry are separate records, joined by “and”; a condition that tells them apart may be missing. Identical values can stand only once. More than one record can exist for a structure, and the calls need not agree. Activity calls are given as the source filed them. The calls were made as follows: active = hit-call score of the fitted dose curve at least 0.9, where 1 is the maximum; inactive = score below 0.9.

Test: ATG_TA_CIS: Attagene CIS-FACTORIAL HepG2 Assay for human TA Basal Promoter (AID 2282964)
Settings: HepG2 Attagene CIS-factorial TA basal promoter reporter; actives raise or lower the signal
Procedure: ATG_CIS is a cell-based, multiplexed-readout assay that uses HepG2, a human liver cell line, with measurements taken at 24 hours after chemical dosing in a 24-well plate.ATG_TA_CIS is one of 52 assay component(s) measured or calculated from the ATG_CIS assay. It is designed to make measurements of mRNA induction, a form of inducible reporter, as detected with fluorescence intensity signals by Reverse transcription polymerase chain reaction (RT-PCR) and Capillary electrophoresis technology.Data from the assay component ATG_TA_CIS was analyzed into 1 assay endpoint. This assay endpoint, ATG_TA_CIS, was analyzed with bidirectional fitting relative to DMSO as the negative control and baseline of activity. Using a type of inducible reporter, measures of mRNA for gain or loss-of-signal activity can be used to understand the background control at the transcription factor-level as they relate to the gene . Furthermore, this assay endpoint can be referred to as a secondary readout, because this assay has produced multiple assay endpoints where this one serves a background control function. To generalize the intended target to other relatable targets, this assay endpoint is annotated to the background measurement intended target family, where the subfamily is internal marker.
Human liver HepG2 cells are transiently transfected with multiple reporter transcription units (MRTUs) in 6-well plates using FuGene 6 reagent (Roche; 3 ml FuGene/1 mg DNA). The MRTU constructs are regulated by a cis-regulating element (promoter). […] A major difference between the CIS and TRANS system is that in CIS activities of endogenous TFs are measured, whereas the TRANS assay evaluates changes in activities of exogenous, chimeric NR-Gal4 proteins. […] At the end of 24 hour incubation, total RNA was isolated using TriZol reagent (Invitrogen). The isolated RNA is then reverse-transcribed using oligo(dT) primer and Mo-MLV reverse transcriptase (Invitrogen) with DNAse I (Ambion) treatment for 30 min. The one-tenth of the produced cDNA was amplified by PCR using Taq DNA polymerase (Invitrogen) and two reporter sequence-specific primers. The PCR products were fluorescently labeled by primer extension with 6-arboxyfluorescein (6-FAM) 5'-labeled reporter sequence-specific primer (2 min at 95 C, 20 s at 68 C and 10 min at 72 C) and these products were digested with 5U of HpaI (New England Biolabs) for 2h at 37 C. The fragments were purified using Qiaquick PCR columns (Qiagen), analyzed on an ABI 3130xL genetic analyzer (Applied Biosystems) with peak positions identified by using a set of X-rhodamine (ROX)-labeled MapMarker1000 molecular weight standards (BioVentures). The raw capillary electrophoresis data was processed using Attagraph software (Attagene).

Structure (SMILES)	AC50	outcome
C#C[C@]1(O)CC[C@H]2[C@@H]3CCc4cc(O)ccc4[C@H]3CC[C@@]21C	132 µM (active)	inactive
CC1=CCC(C(C)C)=CC1	–	inactive
CC(=O)c1ccc(O)cc1	–	inactive
CCCCCCCCCCCCCCCCCC(=O)OCCCCCCCCCCCCCC(C)C	–	inactive
C=C(C)C(=O)OCCC[Si](OC)(OC)OC	–	inactive
CCCCCCC(O)CCOC(C)=O (stereo not given)	–	inactive
Nc1ccc(O)c(N)c1	–	inactive
O=C(O)c1ccccc1O	–	inactive
C=C1CC[C@H]2O[C@]2(C)CC[C@@H]2[C@@H]1CC2(C)C	–	inactive
O=C(O)c1ccco1	–	inactive
CC1(C)[C@H](C=C(Cl)Cl)[C@H]1C(=O)OCc1cccc(Oc2ccccc2)c1	–	inactive
CCCCN(CCO)CCO	–	inactive
CCCCCCCOC(C)=O	–	inactive
CCCC[N+](C)(CCCC)CCCC	–	inactive
CCC(=O)OC/C=C(\C)CCC=C(C)C	–	inactive
C=C1CC/C=C(\C)CC[C@@H]2[C@@H]1CC2(C)C	–	inactive
CC(=O)C1=C(C)[C@@H]2C[C@@]3(C1)[C@H](C)CC[C@H]3C2(C)C	159 µM (active)	–
CC(=O)CCC(=O)O	–	inactive
CCCCCCCCCCO[C@@H]1O[C@H](CO)[C@@H](O)[C@H](O)[C@H]1O	–	inactive

Structure (SMILES)	AC50	outcome
Cc1ccncc1	–	inactive
C=C(C)C(=O)OCCOCCOC(=O)C(=C)C	–	inactive
COC(=O)c1ccc(C(=O)OC)cc1	–	inactive
C=C(C)C(=O)OCCC(C)OC(=O)C(=C)C (stereo not given)	–	inactive
O=C(c1ccc(OCCN2CCCCC2)cc1)c1c(-c2ccc(O)cc2)sc2cc(O)ccc12	19.3 µM (active) and 8.31 µM (active)	inactive
C1CCCNCC1	–	inactive
CC=CC(=O)C1=C(C)C=CCC1(C)C	–	inactive
C=CC(C)CCCC(C)(C)O (stereo not given)	–	inactive
Cc1cccc(O)c1	–	inactive
CC(C)OB(OC(C)C)OC(C)C	–	inactive
C=CC(O)CCCCC (stereo not given)	–	inactive
NC(N)=S	–	inactive
CCCCN(CCCC)CCCCCCN(CCCC)CCCC	–	inactive
CC(CO)(CO)[N+](=O)[O-]	–	inactive
CC1=CC(O)CC(C)(C)C1 (stereo not given)	–	inactive
CC(=O)Oc1c(C)c(C)c2c(c1C)CC[C@@](C)(CCC[C@H](C)CCC[C@H](C)CCCC(C)C)O2	–	inactive
COc1ccc(C(C)=O)cc1	–	inactive
CC(=O)C1C(=O)C=C(C)OC1=O (stereo not given)	–	inactive
COc1ccc2[nH]cc(CCNC(C)=O)c2c1	–	inactive
